Results filed as inconclusive are left out. Calls of active or inactive are those of the source. Calls come from the whole dose curve; as a rule, active = well fitted inhibition curve with a large enough effect in the polarisation, with a control signal flat (not every such curve was filed as active); inconclusive = small, poorly fitted or top-dose-only effect, or effect the other way, or a change in a side signal; inactive = no such curve, though single readings can be large or run the other way; the % refers to the polarisation.
These compounds were tested against Menin (Homo sapiens) (UniProt O00255) (assay: Confirmation of Inhibitors Targeting the Menin-MLL Interaction in MLL Related Leukemias: Competition With Fluorescein Labeled MLL-derived Peptide). Settings: Fluorescence polarization, fluorescein-MLL peptide displacement from menin; series mostly up to 100 µM; activity change, negative = inhibition: at the top concentration.
% is set by controls: 0 for no effect and ±100 for the full control effect.

Menin (Homo sapiens), sequence (O00255 whole entry, looked up): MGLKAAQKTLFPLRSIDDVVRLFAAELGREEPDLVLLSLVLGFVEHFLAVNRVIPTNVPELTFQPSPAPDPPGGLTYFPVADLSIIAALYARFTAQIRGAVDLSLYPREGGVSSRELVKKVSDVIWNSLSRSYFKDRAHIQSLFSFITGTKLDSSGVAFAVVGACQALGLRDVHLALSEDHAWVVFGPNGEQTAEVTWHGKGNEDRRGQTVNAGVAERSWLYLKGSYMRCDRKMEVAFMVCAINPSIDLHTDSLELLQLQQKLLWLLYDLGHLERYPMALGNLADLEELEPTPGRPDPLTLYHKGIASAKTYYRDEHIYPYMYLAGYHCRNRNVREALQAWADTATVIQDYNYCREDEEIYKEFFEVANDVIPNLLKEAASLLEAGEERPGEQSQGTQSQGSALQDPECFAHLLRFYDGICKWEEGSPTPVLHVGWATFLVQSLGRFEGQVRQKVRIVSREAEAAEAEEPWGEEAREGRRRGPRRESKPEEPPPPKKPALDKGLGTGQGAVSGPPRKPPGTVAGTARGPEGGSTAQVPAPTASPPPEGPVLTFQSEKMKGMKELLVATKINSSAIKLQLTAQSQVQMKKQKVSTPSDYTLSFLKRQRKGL

Structure (SMILES) | activity change, negative = inhibition
CCOc1ccc(CCNC(=O)C(C)N2C(=O)CC(C)(C)Sc3ccccc32)cc1 (centres undefined) | -0.246% (inactive)
CCCNC(=O)c1ccc2c(=O)c(O)c(C)[nH]c2c1 | -14.9% (inactive)
CCCn1c(=O)c(C(=O)Nc2ccccc2C(=O)OCC)c(O)c2ccccc21 | -1.38% [at 288 µM] (inactive)
CCCN1CCN(CC(O)COC(c2ccc(OC)cc2)c2ccc(OC)cc2)CC1 (centres undefined) | 1.78% (inactive)
O=C(NNCS(=O)(=O)O)c1ccncc1 | -5.26% (inactive)
CCCOc1ccc(C(=O)NNC(=S)NC(=O)c2cc(-c3ccc(Cl)cc3)nc3ccccc23)cc1 | -3.33% [at 288 µM] (inactive)
CCN1C(=O)c2ccccc2S(=O)(=O)c2ccc(C(=O)NCCCN(CC(C)C)CC(C)C)cc21 | -17.2% (inactive)
CC(Sc1nnc(Nc2ccccc2)s1)C(=O)Nc1nc(-c2ccccc2)cs1 (centres undefined) | 7.12% (inactive)
N#Cc1ccc(Cl)cc1NC(=O)CNCc1cccs1 | -3.53% (inactive)
Cc1ccc(-c2csc(NC(=O)c3ccc(S(=O)(=O)N4CCc5ccccc54)cc3)n2)cc1 | -0.485% (inactive)
C[N+]1(CCNC(=O)/C=N/O)CCCCC1 | -18.6% (inactive)
COc1ccccc1NS(=O)(=O)c1cc(NC(=O)Nc2cccc(C)c2)ccc1N1CCCCC1 | -1.07% (inactive)
COc1ccccc1C(=O)Nc1ccccc1SC(=O)c1ccccc1OC | 15.3% [at 288 µM] (inactive)
O=C(Nc1ccc(F)c(Cl)c1)c1cc(-c2ccco2)on1 | 3.78% (inactive)
Cc1ccc(C(C[N+](=O)[O-])c2c(C)[nH]n(-c3ccccc3)c2=O)cc1 (centres undefined) | -2.87% (inactive)
CN(C)C(CNc1ncnc2sc3c(c12)CCCCC3)c1ccco1 (centres undefined) | -25.6% (inactive)
COC(=O)C1[C@H]2SC(C)(C)C(C(=O)OC)N2C(=O)N1Cc1nc2ccccc2s1 (some centres undefined) | -3.37% (inactive)

Structure (SMILES) | activity change, negative = inhibition
O=C(CSc1nc(O)cc(=O)n1-c1ccccc1)c1ccc(Br)cc1 | -15.8% (inactive)
CCc1ccc(CNC(=O)CCS(=O)(=O)Cc2ccccc2F)cc1 | -4.29% (inactive)
CCCC(=O)Nc1cccc(NC(=O)c2ccc([N+](=O)[O-])cc2Cl)c1 | 0.163% [at 288 µM] (inactive)
COCC(=O)Nc1cccc2ccccc12 | -12.3% (inactive)
Cc1nn(-c2ccccc2)c2nc(N)c(C(N)=O)cc12 | -7.72% (inactive)
O=S(=O)(Nc1cccc(-c2cn3cccnc3n2)c1)c1ccccc1 | 1.3% [at 288 µM] (inactive)
COc1ccccc1N(CC1CO1)S(=O)(=O)c1ccccc1 (centres undefined) | -17.6% (inactive)
COc1ccccc1NS(=O)(=O)c1cc(NC(=O)Nc2ccc(Cl)cc2Cl)ccc1N1CCCCC1 | -8.05% (inactive)
O=C(Nc1nccs1)C(Br)C(Br)c1ccccc1 (centres undefined) | 0.0812% [at 288 µM] (inactive)
CCn1cnc2c1c(=O)n(CC(=O)O)c(=O)n2Cc1ccccc1 | -2.36% [at 288 µM] (inactive)
Cc1ccc(NC(=O)CN2C(=O)S/C(=C\c3ccc(C(=O)O)cc3)C2=O)cc1 | -14.2% (inactive)
CC(=O)c1cccc(OCC(O)CNCC2COc3ccccc3O2)c1 (centres undefined) | 0.566% (inactive)
CC(=O)Nc1ccc(-c2cc3ccccc3o2)cc1 | -1.48% (inactive)
COc1cccc(NC(=O)N2CCCc3ccccc32)c1 | -1.89% (inactive)
c1ccc(-c2ccc(-c3csnn3)cc2)cc1 | 2.75% (inactive)
O=C1C(Cl)=C(NC(=O)c2ccccc2)C(=O)C(Cl)=C1NC(=O)c1ccccc1 | 5.77% [at 288 µM] (inactive)
Cc1ccc(C(=O)Sc2cccccc2=O)cc1 | 0.406% [at 288 µM] (inactive)
